# Several values for one entry are separate records, joined by “and”; a condition that tells them apart may be missing. Equal values may be shown once. Unmarked numbers belong to inactive results. Activity calls are given as the source filed them.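 Rule for the calls: active = inhibition at or above 50% relative to wild type and mutant plate controls; inactive = inhibition below 50%.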
# Assay: loss of swimming-algae plug formation – whole organism, Chlamydomonas reinhardtii, WT vs cilia-less mutant, absorbance, 96-well, primary screen (AID 463189);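 note: 0% = wild type cc124 cells in DMSO and 100% = ciliumless bld1 mutant cells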
# Settings: Chlamydomonas reinhardtii gravitaxis, OD600 absorbance, 2 days; at 10 µM; stronger effect = higher value
row,Compound,inhibition
1,Clc1ccc(N2CC3CCC(C2)N3)nn1,1.03%
2,COc1ccc2[nH]cc(CCN)c2c1,3.77%
3,NC1CC1c1ccccc1 (stereo unspecified),9.58%
4,CS(=N)(=O)CC[C@H](N)C(=O)O (stereo partly specified),3.52%
5,CCC1(c2ccc(N)cc2)CCC(=O)NC1=O (stereo unspecified),-0.133%
6,NCCc1c[nH]c2ccc(O)cc12,-4.38%
7,COc1ccc(CCN)cc1O,4.96%
8,CC(=O)c1c(O)c(C)c(O)c(Cc2c(O)c3c(c(C(=O)/C=C/c4ccccc4)c2O)OC(C)(C)C=C3)c1O,-7.31%
9,C=C(C)[C@H]1Cc2c(ccc3c2O[C@@H]2COc4cc(OC)c(OC)cc4[C@@H]2C3=O)O1,4.66%
10,NCCc1c[nH]c2ccccc12,2.92%
11,CC(C)(C)c1cc(C=C(C#N)C#N)cc(C(C)(C)C)c1O,1.13%
12,COc1cc(CCN)ccc1O,2.21%
13,NC(Cn1oc(=O)[nH]c1=O)C(=O)O (stereo unspecified),-0.927%
14,CCCN(CCC)C1Cc2cc(OC)c(OC)cc2C1,-11.6%
15,NC(=O)CN1CC(O)CC1=O (stereo unspecified),9.01%
16,S=C(NC1CCCCC1)N1CCC(c2cnc[nH]2)CC1,12.6%
17,CC(C)c1cccc(C(C)C)c1O,-3.28%
18,O=C(O)CC[N+](=O)[O-],2.51%
19,C=CCN1CC[C@]23c4c5ccc(O)c4O[C@@H]2/C(=N/N=C2\CC[C@@]4(O)C6Cc7ccc(O)c8c7[C@@]4(CCN6CC=C)[C@@H]2O8)CC[C@@]3(O)C1C5,6.59%
20,O=c1[nH]oc2c1CCNC2,1.51%
21,CCc1c(C(=O)OC)ncc2[nH]c3cc(OC)c(OC)cc3c12,1.73%
22,CN[C@@H](C)[C@H](O)c1ccccc1,-4.11%
23,C[C@]12CC[C@H](OS(=O)(=O)O)CC1=CC[C@@H]1[C@@H]2CC[C@]2(C)C(=O)CC[C@@H]12,6.73%
24,CNc1ccc2oc(C[C@H]3O[C@@]4(CC[C@H]3C)O[C@H]([C@H](C)C(=O)c3ccc[nH]3)[C@H](C)C[C@H]4C)nc2c1C(=O)O,84.5% (active)
25,N#CC(=Cc1ccc(O)c(O)c1)C(N)=S,10.3%
26,CC12CCC3C(CCC4=C(O)C(=O)CCC43C)C1CCC2=O (stereo unspecified),12.9%

row,Compound,inhibition
1,C[Se]C[C@H](N)C(=O)O,1.72%
2,NC(N)=Nc1ccc2[nH]c3c(c2c1)C[C@@]1(O)[C@H]2Cc4ccc(O)c5c4[C@@]1(CCN2CC1CC1)[C@H]3O5,-0.588%
3,CCN(CC)C(=O)N[C@H]1C=C2c3cccc4[nH]cc(c34)C[C@H]2N(C)C1,8.76%
4,O=S1(=O)N(CCN2CC=C(c3c[nH]c4cc(F)ccc34)CC2)c2cccc3c2N1CCC3,-4.93%
5,COc1cc(C(O)CN)ccc1O (stereo unspecified),2.77%
6,CN1CCc2cc(O)cc3c2[C@H]1Cc1ccc(O)c(O)c1-3,-0.305%
7,CN1CCC23CCCC[C@H]2C1Cc1ccc(O)cc13 (stereo partly specified),-3.02%
8,Clc1ccc(C(c2ccc(Cl)cc2)n2cc[n+](CC(OCc3ccc(Cl)cc3Cl)c3ccc(Cl)cc3Cl)c2)cc1 (stereo unspecified),133% (active)
9,O=C1CCCN1CC#CCN1CCCC1,7.02%
10,CC1OC1P(=O)(O)O (stereo unspecified),0.291%
11,Clc1cnc(Oc2ccc(Oc3ncc(Cl)cc3Cl)cc2)c(Cl)c1,2.67%
12,NN=C(N)N,15.6% and 6.1%
13,C=CCN1CCc2cccc3c2[C@H]1Cc1ccc(O)c(O)c1-3,6.2%
14,CCCCCCC(C)(C)c1ccc([C@@H]2C[C@H](O)CC[C@H]2CCCO)c(O)c1,-3.04%
15,CCN(CC)c1ncnc2c1ncn2[C@@H]1O[C@H](COP(=O)(O)OP(=O)(O)C(Br)(Br)P(=O)(O)O)[C@@H](O)[C@H]1O,-12.6%
16,c1ccc2c(c1)[I+]c1ccccc1-2,152% (active)
17,COc1ccc2c(c1O)-c1cccc3c1[C@@H](C2)N(C)CC3,6.42%
18,C=CCN1CCC2(C)c3cc(O)ccc3CC1C2C (stereo unspecified),0.366%
19,CC(=O)NCCc1c[nH]c2ccccc12,7.09%
20,O=C1C=CC(=O)C=C1,-11.2%
21,O=C(CCCN1CCC2(CC1)C(=O)N(CCc1ccc(N=C=S)cc1)CN2c1ccccc1)c1ccc(F)cc1,2.53%
22,O=[N+]([O-])c1ccc(O[C@@H]2O[C@H](CO)[C@@H](O)[C@H](O)[C@H]2F)c([N+](=O)[O-])c1,3.53%
23,C=CCN1CCC2(C)c3cc(O)ccc3CC1[C@@H]2C (stereo partly specified),4.21%
24,C/C=C(/C)C(=O)O[C@H]1C(C)=C2[C@H]([C@@H]1OC(=O)CCCCCCC)[C@@](C)(OC(C)=O)C[C@H](OC(=O)CCC)[C@@]1(O)[C@H]2OC(=O)[C@@]1(C)O,-1.82%
25,CCCN(CCC)[C@@H]1CCc2ccc(O)cc2C1,-3.45%

# Reference: PubChem BioAssay
